Consider nine compounds from PubChem BioAssay (NCI).

Holding throughout (test): NCI-60 one-dose screen, 48 h (100 = growth as untreated, 0 = no growth, -100 = all killed)
One experiment deals with SK-MEL-2 melanoma. Conditions: 10 µM.
For a further experiment, the system named is EKVX NSCLC. Conditions: 10 µM.
A further experiment deals with SN12C renal. Conditions: 10 µM.
The next experiment relates to UO-31 renal. Particulars: 10 µM.
A further experiment relates to TK-10 renal.
For another experiment, the system named is ACHN renal. Particulars: 10 µM.
The test system of a further experiment is CAKI-1 renal. Particulars: 10 µM.
The subject of the next experiment is A498 renal. Particulars: 10 µM.
A further experiment has as its system CCRF-CEM leukemia. Particulars: 10 µM.
The test system of the next experiment is MOLT-4 leukemia. Particulars: 10 µM.
The next experiment deals with SR leukemia. Particulars: 10 µM.
The next experiment concerns RPMI-8226 leukemia. Particulars: 10 µM.
The test system of a further experiment is OVCAR-8 ovarian. Particulars: 10 µM.
The subject of another experiment is OVCAR-5 ovarian. Particulars: 10 µM.
The next experiment concerns OVCAR-4 ovarian. Conditions: 10 µM.
The subject of a further experiment is SK-OV-3 ovarian. Conditions: 10 µM.
A further experiment relates to IGROV1 ovarian. Particulars: 10 µM.
For the next experiment, the system named is OVCAR-3 ovarian. Conditions: 10 µM.
For another experiment, the system named is HS 578T breast. Conditions: 10 µM.
For a further experiment, the system named is NCI/ADR-RES ovarian. Particulars: 10 µM.

Several values for one entry are separate records, joined by “and”; a condition that tells them apart may be missing. Equal entries are not always repeated. This is part of a sample that, as a whole, favours compounds with a hit. Of some 83,000 tested, about 20% had one in any assay.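 In brief: 96-well plates, 48 h treatment, single concentration, percent growth endpoint.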 A number with no mark means an inactive call. Activity calls are given as the source filed them. How the source made its calls: active means growth percent below 10; inactive means the rest.

Consider `Cc1cc(C)cc(NCCC#N)c1`, for which the growth was 98.3% with SK-MEL-2 melanoma; 103% in the experiment on EKVX NSCLC; 110% in the experiment with SN12C renal; 96.5% with UO-31 renal; 129% in the experiment on TK-10 renal (10 µM unless noted); 107% in the experiment on ACHN renal. For the same compound, the growth with CAKI-1 renal was 107%; in the experiment on A498 renal, 111%; in the experiment with CCRF-CEM leukemia it was 96.8%; with MOLT-4 leukemia it was 91.4%; in the experiment on SR leukemia, 107%; in the experiment with RPMI-8226 leukemia, 106%. The growth with OVCAR-8 ovarian is 126%; with OVCAR-5 ovarian, 112%; in the experiment on OVCAR-4 ovarian, 102%; in the experiment with SK-OV-3 ovarian it was 106%; in the experiment on IGROV1 ovarian, 110%; in the experiment with OVCAR-3 ovarian, 105%. For the same compound, the growth is 134% with HS 578T breast and 110% in the experiment with NCI/ADR-RES ovarian.

In the case of `CC(=O)OCC1=CC2OC(=O)C3=COC(OC4OC(CO)C(O)C(O)C4O)C1C32` (configuration not stated), the growth in the experiment with SK-MEL-2 melanoma is 138%; in the experiment on EKVX NSCLC it was 101%; with SN12C renal it was 101%; in the experiment with UO-31 renal it was 96.7%; in the experiment on TK-10 renal (10 µM), 113%; in the experiment on TK-10 renal (100 µM) it was 81% and 93.8%. For the same compound, the growth is 111% in the experiment on ACHN renal; 101% with CAKI-1 renal; 104% in the experiment on CCRF-CEM leukemia; 141% with MOLT-4 leukemia; 120% in the experiment on SR leukemia; 111% in the experiment with OVCAR-5 ovarian. In addition, the growth was 129% in the experiment with OVCAR-4 ovarian; 108% in the experiment with SK-OV-3 ovarian; 71.3% in the experiment with IGROV1 ovarian; 112% with OVCAR-3 ovarian; 32.9% in the experiment with NCI/ADR-RES ovarian.

Take `OC(c1ccccn1)C(O)c1ccccn1` (configuration not stated): the growth with SK-MEL-2 melanoma is 108%; in the experiment with EKVX NSCLC it was 124%; in the experiment on SN12C renal, 91.5%; in the experiment on UO-31 renal, 89%; in the experiment with TK-10 renal (10 µM unless noted), 108%; in the experiment with ACHN renal, 98.2%. Moreover, the growth was 116% in the experiment on CAKI-1 renal; 95.9% with A498 renal; 104% with CCRF-CEM leukemia; 95.1% with MOLT-4 leukemia; 98.7% in the experiment on SR leukemia; 108% with RPMI-8226 leukemia. The growth is 102% in the experiment on OVCAR-8 ovarian; 90.7% with OVCAR-5 ovarian; 107% with OVCAR-4 ovarian; 103% with SK-OV-3 ovarian; 97.9% in the experiment with IGROV1 ovarian; 113% in the experiment with OVCAR-3 ovarian. The growth in the experiment on HS 578T breast and with NCI/ADR-RES ovarian was 111% in each case.

Take `O=c1[nH]c(O)c(/C=C2/C=Nc3ccccc32)[nH]1`: the growth with SK-MEL-2 melanoma is 104%; in the experiment on EKVX NSCLC it was 95%; with SN12C renal, 98.3%; with UO-31 renal, 68.7%; in the experiment with TK-10 renal (10 µM unless noted), 99.9%; in the experiment with ACHN renal it was 87%. Also, the growth in the experiment on CAKI-1 renal was 106%; in the experiment with A498 renal, 86%; with CCRF-CEM leukemia, 58.2%; with MOLT-4 leukemia, 73.7%; in the experiment on SR leukemia it was 76.3%; in the experiment with RPMI-8226 leukemia, 78%. Further, the growth in the experiment on OVCAR-8 ovarian is 98.1%; in the experiment on OVCAR-5 ovarian, 96%; in the experiment with OVCAR-4 ovarian, 90%; in the experiment on SK-OV-3 ovarian it was 112%; with IGROV1 ovarian it was 93.8%; in the experiment on OVCAR-3 ovarian, 100%. In addition, the growth in the experiment on HS 578T breast is 95.1%; with NCI/ADR-RES ovarian it was 96.4%.

For `CCCCNC1(C#N)CCN(Cc2ccccc2)CC1`, the growth with SK-MEL-2 melanoma was 102%; with EKVX NSCLC, 95.5%; in the experiment with SN12C renal, 104%; in the experiment on UO-31 renal it was 81.1%; in the experiment with TK-10 renal (10 µM unless noted), 105%; with ACHN renal, 106%. Besides, the growth with CAKI-1 renal is 76.1%; in the experiment on A498 renal it was 78.5%; in the experiment with CCRF-CEM leukemia, 102%; with MOLT-4 leukemia it was 152%; in the experiment with SR leukemia it was 115%; with RPMI-8226 leukemia, 99.2%. The growth in the experiment with OVCAR-8 ovarian was 96.4%; in the experiment with OVCAR-5 ovarian it was 88.9%; in the experiment with OVCAR-4 ovarian, 103%; with SK-OV-3 ovarian, 97.1%; in the experiment with IGROV1 ovarian, 91.9%; with OVCAR-3 ovarian it was 132%. The growth with HS 578T breast was 101%; with NCI/ADR-RES ovarian it was 88.3%.

As to `Cc1cccc(CO)c1`, the growth with SK-MEL-2 melanoma is 110%; with EKVX NSCLC, 113%; in the experiment on SN12C renal, 106%; in the experiment on UO-31 renal, 92.9%; in the experiment on TK-10 renal (10 µM unless noted), 108%; with ACHN renal it was 111%. In addition, the growth in the experiment with CAKI-1 renal is 100%; in the experiment on A498 renal, 108%; in the experiment on CCRF-CEM leukemia, 110%; in the experiment with MOLT-4 leukemia it was 106%; with SR leukemia, 109%; in the experiment with RPMI-8226 leukemia it was 114%. The growth is 101% in the experiment on OVCAR-8 ovarian; 107% with OVCAR-5 ovarian; 103% with OVCAR-4 ovarian; 107% in the experiment with SK-OV-3 ovarian; 115% with IGROV1 ovarian; 98.9% with OVCAR-3 ovarian. Further, the results for the growth with HS 578T breast and with NCI/ADR-RES ovarian were 101% and 106%, respectively.

For the compound `Oc1ccc(N=Nc2ccc(Br)cc2)c(O)c1`, the growth in the experiment on SK-MEL-2 melanoma is -5.42% (active); in the experiment on EKVX NSCLC, 47.4%; with SN12C renal, 54.1%; in the experiment on UO-31 renal it was 30.3%; in the experiment with TK-10 renal (10 µM unless noted), 39.2%; in the experiment on ACHN renal it was 49.8%. Besides, the growth in the experiment with CAKI-1 renal was 3.01% (active); in the experiment on A498 renal it was 23.5%; with CCRF-CEM leukemia it was -20% (active); in the experiment with MOLT-4 leukemia, 21.2%; in the experiment with SR leukemia, -8.8% (active); with RPMI-8226 leukemia, -37.3% (active). The growth with OVCAR-8 ovarian is 24.1%; in the experiment with OVCAR-5 ovarian, 80.7%; in the experiment on OVCAR-4 ovarian it was 33.7%; in the experiment on SK-OV-3 ovarian it was 25.7%; in the experiment on IGROV1 ovarian it was -15.3% (active); in the experiment on OVCAR-3 ovarian, -65.2% (active). Also, the growth in the experiment on HS 578T breast is 10.4%; in the experiment with NCI/ADR-RES ovarian, -55.4% (active).

Regarding `CCOC(=O)C(O)C(O)C(=O)OCC` (configuration not stated), the growth was 103% in the experiment on SK-MEL-2 melanoma; 111% in the experiment on EKVX NSCLC; 102% with SN12C renal; 97.1% in the experiment on UO-31 renal; 102% with TK-10 renal (10 µM unless noted); 109% in the experiment on ACHN renal. For the same compound, the growth in the experiment with CAKI-1 renal is 101%; in the experiment with A498 renal, 101%; with CCRF-CEM leukemia, 107%; with MOLT-4 leukemia, 104%; with SR leukemia, 104%; in the experiment on RPMI-8226 leukemia, 110%. Besides, the growth is 105% in the experiment with OVCAR-8 ovarian; 100% in the experiment on OVCAR-5 ovarian; 110% in the experiment with OVCAR-4 ovarian; 108% in the experiment on SK-OV-3 ovarian; 115% with IGROV1 ovarian; 107% with OVCAR-3 ovarian. In addition, the growth is 103% in the experiment with HS 578T breast and 108% in the experiment with NCI/ADR-RES ovarian.

Turning to `N/N=C(/Cc1ccccc1)NNC(N)=S`, the growth with SK-MEL-2 melanoma is 104%; in the experiment with EKVX NSCLC it was 91.9%; in the experiment on SN12C renal, 104%; in the experiment with UO-31 renal, 81.4%; with TK-10 renal (10 µM unless noted) it was 118%; in the experiment with ACHN renal, 104%. The growth with CAKI-1 renal was 96.4%; in the experiment on A498 renal, 87.5%; in the experiment on CCRF-CEM leukemia, 93.8%; in the experiment with MOLT-4 leukemia it was 98.4%; in the experiment with SR leukemia it was 99.2%; in the experiment on RPMI-8226 leukemia it was 100%. The growth with OVCAR-8 ovarian was 108%; with OVCAR-5 ovarian, 111%; in the experiment with OVCAR-4 ovarian it was 101%; with SK-OV-3 ovarian it was 106%; in the experiment on IGROV1 ovarian, 95.2%; with OVCAR-3 ovarian, 111%. Also, the growth is 106% with HS 578T breast and 107% with NCI/ADR-RES ovarian.
